Screening data from PubChem BioAssay.
SARS PLP yeast: blocks SARS-CoV papain-like protease in a yeast assay; hit rate 0.19% among 330,000; Potency, µM (highest dose often 32.9 µM), without a hit: at the top dose activity, positive = growth rescue, usual class: activators; S. cerevisiae expressing SARS-CoV PLpro, growth rescue; AID 485353; calls by dose curve; further: potency means the concentration at half of the fitted maximal effect; 0% is about no effect; nearly all actives have a fitted effect of over 55% in size
Lassa entry inh: inhibitors of Lassa virus binding or cell entry; hit rate 1.2% among 300,000; Potency, µM (highest dose often 37.9 µM), inactives show at the top dose activity change, negative = inhibition, most hits filed as inhibitors; Lassa virus pseudotype entry inhibition, cell reporter; calls by dose curve; tested in HEK293 cells; further: potency means the concentration at half of the fitted maximal effect; on the % scale 0 is the no-effect control and ±100 the full control effect; nearly all actives have a fitted effect of over 50% in size
Marburg entry inh: inhibitors of Marburg virus binding or cell entry; Marburg virus pseudotyped entry inhibition, cell reporter; Potency, µM (top dose mostly 37.8 µM), for inactives: at the highest dose activity change, negative = inhibition, actives largely listed as inhibitors; hit rate 1.8% among 300,000; AID 540276; calls by dose curve; tested in HEK293 cells; further: potency means the concentration at half of the fitted maximal effect; on the % scale 0 is the no-effect control and ±100 the full control effect
HCMV antiviral: human cytomegalovirus inhibition. HFF cells, HCMV-luciferase reporter, 72 h; stronger effect = lower value. activity change, negative = inhibition, % at 57.5 µM. hit rate 4.5% among 410,000; in the data active means activity change below about -60%; inconclusive means no clear call, values can overlap the other calls; inactive means above about -39%; further: on the % scale 0 is the no-effect control and ±100 the full control effect
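Screen run at 2 compound doses on HFFs infected with reporter HCMV, MOI 1 PFU/cell. Luciferase activity from cell lysates at 72 h post infection gave inhibition relative to buffer-only and Salinomycin wells.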
HCV inh: HCV inhibition; Huh7.5.1 HCVcc-Cre infection, luciferase reporter, 44 h; Potency, µM (series often up to 41.8 µM), for inactives: at the highest dose activity change, negative = inhibition, usual class: inhibitors; hit rate 3.4% among 340,000; AID 651820; active means well fitted inhibition curve with a large enough effect; inconclusive means small, poorly fitted or top-dose-only effect, or another doubt; inactive means no such curve, though single readings can be large or run the other way; further: potency means the concentration at half of the fitted maximal effect; on the % scale 0 is the no-effect control and ±100 the full control effect
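HCVcc-Cre virus at an moi near 0.5 was added right after compound to cells cultured 4 h from seeding (1,000 cells/well). Luciferase activity was determined 44 h later, 15 min after substrate addition at RT.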
FMDV inh: antivirals against foot and mouth disease virus | FMDV antiviral cell-based qHTS | hit rate 1.2% among 410,000 | Potency, µM (series often up to 57.9 µM), without a hit: top-dose activity change, negative = inhibition, hits mostly inhibitors | AID 1159524; calls by dose curve; tested in HEK293T cells; further: read-out not given here; potency means the concentration at half of the fitted maximal effect; on the % scale 0 is the no-effect control and ±100 the full control effect; nearly all actives have a fitted effect of over 45% in size
* marks the source's active call; other numbers are inactive results; ? = inconclusive; / = no result given; [ ] = dose if it differs, or a comment. The list is not random: actives were taken first. Their share in the collection is about 8%.

SMILES	SARS PLP yeast	Lassa entry inh	Marburg entry inh	HCMV antiviral	HCV inh	FMDV inh
COc1ccc(-n2ncc3c2ncn2nc(-c4ccc(Cl)cc4Cl)nc32)cc1	/	9%[46.1 µM]	10%[46.1 µM]	-27	/	16%
CCCCn1c(=S)[nH]c2ccc(N3CCOCC3)cc2c1=O	0%	/	/	/	/	/
Cc1ccc(-c2noc(-c3nnn(CC(=O)Nc4cc(Cl)ccc4C)c3N)n2)cc1	/	23%[46.1 µM]	/	19	/	14%
CC(C)N1CCc2c(sc(NC(=O)C3CCCCC3)c2C(N)=O)C1	-3%	/	/	-79*	?	?
COc1ccc(OC)c(S(=O)(=O)N2CCC(C(=O)Nc3ccc(C)c(C)c3)CC2)c1	0%	-24%	?	-30	?	25µM*
Cc1ccc(O)c(NC(=O)c2cc3nc4c(c(C(F)(F)F)n3n2)CCc2ccccc2-4)c1	4%	14%	4%	28	6%	?
CCOC(=O)Cc1csc(SCC(=O)c2c(N)n(CC(C)C)c(=O)n(C)c2=O)n1	9%	?	?	-3	7.9µM*	11µM*
CCOC(=O)[C@]12C[C@]3(OC)CCN(C(=O)N[C@@H]1c1ccccc1)[C@@H]32	/	-19%[14.3 µM]	10%[14.2 µM]	/	/	/
CC1CCN(C(=O)c2ccc(CNS(=O)(=O)c3ccc(C(C)(C)C)cc3)cc2)CC1	-7%	/	/	-37	22µM*	-9%
COc1ccc(C2C(C(=O)Nc3cccnc3)=C(C)Nc3nc(SCc4ccccc4)nn32)cc1 (stereo not given)	/	8%[46.1 µM]	-15%[46.1 µM]	-9	/	5%
CC(=O)NC(NC(=S)Nc1ccc(N=Nc2ccccc2C)cc1C)C(Cl)(Cl)Cl (stereo not given)	-2%	-19%	?	25	?	20%
COC(=O)C1=C(c2ccccc2OCc2ccccc2)C[C@@H]2CC[C@H]1N2C(=O)NCc1ccc(Cl)cc1	-9%	/	/	-13	11µM*	0%
COc1cccc(-c2nc(CS(=O)(=O)CC(=O)NC3CCCc4ccccc43)c(C)o2)c1 (stereo not given)	-3%	/	/	?	11µM*	-7%
Nc1c(N2CCN(c3ccccc3)CC2)c2ccccc2oc1=O	8%	16%	-18%	-100*	2%	-26%
O=C(NC1CCCC1)C(c1cccs1)N(C(=O)c1ccco1)c1ccc2c(c1)OCCO2 (stereo not given)	-2%	?	-19%	-62*	?	-2%
Cc1ccc(C(=O)NNC(=O)c2ccccc2OCc2c(C)noc2C)cc1	-4%	6%	3.5µM*	2	1%	7%
Nc1[nH]c(C(=O)c2ccccc2)c(-c2cccc(C(F)(F)F)c2)c1C(=O)NCCc1c[nH]c2ccccc12	/	/	/	-72*	/	/
CCC(NC(=O)c1cc(COc2cncc(Cl)c2)on1)c1ccncc1 (stereo not given)	16%	/	/	?	?	-16%
O=C(Nc1nc(-c2ccccc2)cs1)c1cccnc1	9%	-20%	-20%	57	?	-19%
Cc1cccc(CCNC(=O)c2sc3nc4n(c(=O)c3c2C)CCCC4)c1	/	6%[46.1 µM]	/	30	/	5%
Cc1cccc(NC(=O)CSc2nc3ccc(NC(=O)c4ccco4)cc3s2)c1	/	-7%[46.1 µM]	?	?	/	25µM*
N#Cc1ccc(C(=O)Nc2cc(-c3ccccc3)nn2-c2ccccc2)cc1	0%	/	/	-8	10µM*	-22%
COc1ccc2c(c1)c(CC(=O)Nc1ccc(C(C)=O)cc1)c(C)n2C(=O)c1ccc(Cl)cc1	4%	?	?	19	-28%	18%
Cc1cccc(C(C)C)c1NC(=O)c1c(-c2ccccc2)noc1C	?	/	/	-62*	14%	40%
Nc1c(C(=O)Nc2ccc(F)cc2)sc2nc(-c3ccco3)ccc12	-3%	?	?	-14	?	0%
SMILES	SARS PLP yeast	Lassa entry inh	Marburg entry inh	HCMV antiviral	HCV inh	FMDV inh
Cc1nn(-c2ccccc2)c(C)c1NC(=O)COC(=O)CC(C)c1ccccc1 (stereo not given)	-1%	6%	27%[46.1 µM]	-63*	?	-11%
COCCCn1c(-c2cccc(Cl)c2)nc2c1c(=O)[nH]c(=O)n2Cc1ccccc1	1%	?	-1%[46.1 µM]	-32	-26%	-12%
O=C(CS(=O)(=O)Cc1ccccc1)Nc1ccc(Cl)cn1	-19%	8%	1%	-23	5%	37%
CC(C)(C)C(=O)Nc1ccc(C(=O)N/N=C/c2ccccc2OC(=O)c2ccccc2)cc1	-8%	?	?	-35	?	0%
Cc1cc(C)c(NS(=O)(=O)c2cc(-c3onc(C)c3C)ccc2C)c(C)c1	/	-11%[46.1 µM]	/	-62*	/	4%
C=CCc1c(C)nc2nc(SCC(=O)Nc3ccc(C)c(C)c3)nn2c1C	/	28%[46.1 µM]	/	-100*	/	0%
COc1ccc(NC(=S)NCc2cccnc2)cc1	-1%	6%[46.1 µM]	9%[46.1 µM]	-2	12%	13%
CC(=O)N1CCc2c(sc(NC(=O)c3ccc4c(c3)OCCO4)c2C#N)C1	0%	/	/	40	2.8µM*	21%
O=C(NC1CCCCC1)c1ccc(S(=O)(=O)NCc2cccnc2)cc1	-4%	?	-19%	-61*	-22%	-16%
COCCN1CCC(CNCc2cn(-c3cc(C)ccc3C)nc2-c2ccccc2)C1 (stereo not given)	0%	/	/	-60*	7.9µM*	-6%
CCN1/C(=C/c2ccc3cc(C)ccc3[n+]2C)Sc2ccc3sccc3c21	-6%	/	/	-96*	?	-19%
COc1ccc(OC)c(NC(=O)c2sc3nc4c(cc3c2N)CCCCCC4)c1	/	11%[46.1 µM]	5%[46.1 µM]	-6	/	-15%
CC(=O)c1c(C)[nH]c(C(=O)COC(=O)c2ccc3c(=O)n4c(nc3c2)CCC4)c1C	5%	9%	-3%	4	-3%	4.5µM*
O=C1CCN(Cc2ccccc2)C(=O)N1	/	16%[46.1 µM]	5%[46.1 µM]	?	?	-5%
CCOc1ccc(NC(=O)N(Cc2cn(CC)c3ccccc23)C2CCCCCC2)cc1	/	?	?	-87*	/	38%
COc1cccc(NC(=O)CSc2nc3c(sc4ccccc43)c(=O)n2CCN(C)C)c1	-6%	?	?	57	?	-9%
COc1ccc(C(=O)NC(=S)NNC(=O)c2ccc(NC(=O)C(C)C)cc2)cc1	-7%	?	?	0	16µM*	-3%
COc1ccc(NC(=O)C(Cc2ccccc2)NS(=O)(=O)c2ccc3c(c2)CCC(=O)N3)c(OC)c1 (stereo not given)	/	?	-1%[46.1 µM]	-102*	/	-9%
Fc1cccc(/C=N/Nc2cc(N3CCOCC3)ncn2)c1	2.8µM*	?	?	14	?	65%
CCCN1C(C)C(C(=O)OCC)=CN(Cc2cccc(I)c2)S1(=O)=O (stereo not given)	-7%	/	/	/	?	4µM*
CC(=O)c1ccc(Nc2nc(=O)c3cccnc3s2)cc1	/	?	?	0	-2%	47%
Cc1cc(C(=O)CSc2nnc(-c3ccco3)o2)c(C)n1C	-6%	9%	-18%[46.1 µM]	-16	11µM*	19%
O=C(Nc1ccccc1Cl)N1CCN(c2ccc3nnc(-c4ccc(F)cc4)n3n2)CC1	-2%	-23%	-17%	4	?	?
